Compound activity as filed in PubChem BioAssay.
COUP-TFII inh = inhibitors of human COUP-TFII (NR2F2). HEK293T NGFI-A luciferase reporter, luminescence. P24468. 0.7% of 370,000 active. inhibition, % at 8.6 µM;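 active = inhibition above a per-plate cutoff, mean inhibition of test wells between control levels plus 3 SD, cut at about 38% in these data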;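 note: cells cotransfected with COUP-TFII expression vector driving the NGFI-A reporter; 0% = median of COUP-TF2 test wells and 100% = reporter-only cells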
GalR3 antag = blocks the human galanin receptor 3; O60755; HEK293 GalR3-CNG cAMP membrane potential fluorescence; galR3 body fused to GalR1 C-terminus; inhibition, % at 3 µM; 0.44% of 360,000 active; AID 651719;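 active = inhibition above the screen-wide average plus 3 SD, cut at about 13% in these data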;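 note: forskolin and galanin both at EC90 stimulate the cells; cAMP rise reported by CNG channel membrane potential dye signal; 0% = forskolin plus galanin with DMSO and 100% = forskolin alone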
Target sequence (O60755 1-299 limits assumed): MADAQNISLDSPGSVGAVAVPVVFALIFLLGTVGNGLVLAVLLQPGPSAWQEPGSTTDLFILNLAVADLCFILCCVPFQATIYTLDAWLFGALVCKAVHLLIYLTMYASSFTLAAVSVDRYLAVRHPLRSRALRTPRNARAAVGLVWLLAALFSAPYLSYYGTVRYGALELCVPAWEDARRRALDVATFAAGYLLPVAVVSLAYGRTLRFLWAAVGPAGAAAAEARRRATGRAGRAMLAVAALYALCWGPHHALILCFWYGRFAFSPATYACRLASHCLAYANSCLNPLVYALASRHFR
Jurkat NFkB inh = inhibitors of the PMA/ionomycin-induced NF-kB reporter in Jurkat cells; inhibition, % at 4 µM; 0.53% of 330,000 active; AID 435003; PMA/ionomycin-induced NF-kB luciferase reporter, luminescence; in the data active = inhibition above about 50%
697 NFkB inh = lowers PMA/ionomycin-induced NF-kB signal in 697 B cells; 697 B-cell NF-kB luciferase reporter, 16 h; inhibition, % at 4 µM; 0.33% of 330,000 active; AID 435022; in the data active = inhibition above about 35%
Gli-Sufu antag = antagonists of Gli-Sufu signaling | Sufu-KO-LIGHT fibroblasts, Gli luciferase reporter luminescence | inhibition, % at 5 µM | 0.74% of 340,000 active | AID 588413;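 active = inhibition above about 55%, limit read from the data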;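 note: 0% = DMSO-treated cells and 100% = wells with medium but no cells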
Jurkat NFkB conf = lowers PMA/ionomycin-induced NF-kB signal in Jurkat cells; shares compounds with Jurkat NFkB inh; Jurkat NF-kB luciferase, 16 h; inhibition, % at 4 µM; 27% of 2,700 active; AID 435020;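 active = inhibition reaching about 45% at 4 µM in either replicate, limit read from the data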;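 note: plate controls were PMA/ionomycin stimulated DMSO wells for no effect and unstimulated DMSO wells for full effect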
697 NFkB conf = inhibitors of the PMA/ionomycin-induced NF-kB reporter in 697 B cells, retest. inhibition, % at 4 µM. AID 449746. 35% of 2,000 active. shares compounds with 697 NFkB inh. 697 B-cell NF-kB luciferase, 16 h; in the data active = inhibition mostly above about 28%, no sharp cut-off; inactive = mostly below about 22%
Gli-Sufu confirm = confirmation of Gli-SUFU pathway antagonists; shares compounds with Gli-Sufu antag; Sufu-KO-LIGHT cells, Gli luciferase reporter, luminescence; inhibition, % at 5 µM; 40% of 2,500 active; AID 602428;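 active = mean inhibition at 5 µM reaching about 45%, limit read from the data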;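 note: plate controls were DMSO-treated cells for no effect and wells lacking cells for full effect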
Gli cytotox = cytotoxic in Gli-SUFU antagonist counter-screen. shares compounds with Gli-Sufu antag. Sufu-KO-LIGHT cells cytotoxicity, ATP luminescence. cytotoxicity, % at 5 µM. 32% of 2,500 active;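 active = mean cytotoxicity at 5 µM above about 25%, limit read from the data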;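 note: cells exposed to compound overnight for roughly 16 to 18 hours; plate controls were DMSO wells with cells for no effect and medium without cells for full effect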
Wnt3a cs = Wnt3a reporter inhibition counter-screen; shares compounds with Gli-Sufu antag; Wnt-LIGHT cells, Wnt3a-driven luciferase reporter, luminescence; inhibition, % at 6.25 µM; 20% of 2,500 active;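 active = mean inhibition above about 25%, limit read from the data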
GalR3 conf = confirmation of human galanin receptor 3 antagonists; inhibition, % at 3 µM; 59% of 1,600 active; AID 652245; HEK293 GalR3 CNG cAMP biosensor, membrane potential fluorescence; galR3 fused to GalR1 carboxy tail; challenged with forskolin and galanin at EC90; shares compounds with GalR3 antag;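 active = inhibition above the primary screen's cutoff, the mean inhibition of all screened compounds plus 3 SD, cut at about 13% in these data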;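 note: 0% = forskolin plus galanin and 100% = forskolin alone with DMSO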
HEK-CNG parental = counter-screen for GalR3 antagonists: nonspecific agonists in parental HEK-CNG cells; shares compounds with GalR3 antag; HEK293-CNG parental cells, cAMP membrane potential fluorescence; normalised: DMSO wells 0%, forskolin wells 100%; activation, % at 3 µM; 10% of 1,600 active; in the data active = activation above about 1.3%
Gal4-VP16 ctr = counter-screen for COUP-TFII antagonists: inhibitors of VP16. shares compounds with COUP-TFII inh. HEK293 Gal4-VP16 luciferase reporter, luminescence. inhibition, % at 8.5 µM. 25% of 2,500 active. AID 687007; in the data active = inhibition above about 13%
NR2F2 inh conf = confirmation of human COUP-TFII (NR2F2) inhibitors | HEK293 NGFI-A luciferase reporter, luminescence | 45% of 2,500 active | shares compounds with COUP-TFII inh | inhibition, % at 8.5 µM;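 active = mean inhibition over three repeats above a set limit taken from the earlier primary screen, cut at about 38% in these data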;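 note: 100% = cells given the luciferase reporter alone without the COUP-TF2 vector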
* marks the source's active call; other numbers are inactive results; x = no result given. The list is not random: actives were taken first. Their share in the collection is about 2%.

SMILES	COUP-TFII inh	GalR3 antag	Jurkat NFkB inh	697 NFkB inh	Gli-Sufu antag	Jurkat NFkB conf	GalR3 conf	HEK-CNG parental	Gal4-VP16 ctr	NR2F2 inh conf	others
O=C(O)c1ccc(N/N=C/c2ccc3nccnc3c2)cc1	67*	3	60*	20	55*	18	x	x	17*	59*	Gli-Sufu confirm=59*;Gli cytotox=35*;Wnt3a cs=101*
CC1(C)N=C(N)N=C(N)N1c1ccc(Oc2ccc(Cl)cc2)c(Cl)c1	69*	6	82*	29	65*	66*	x	x	16*	65*
N=c1c2c(n(Cc3ccc(Cl)cc3)c3c1CCC3)CCC2	67*	-6	34	105*	80*	x	x	x	4	46*	697 NFkB conf=25;Gli-Sufu confirm=82*;Gli cytotox=25*;Wnt3a cs=48*
Cc1nn(C(C)(C)C)c(C)c1/C=N/OC(=O)Nc1ccc(Cl)cc1	99*	-7	75*	52*	92*	95*	x	x	94*	107*	697 NFkB conf=63*
CN1CCCC1CCSc1ncccc1-c1nc2ccccc2[nH]1 (stereo not given)	-10	x	x	x	x	x	x	x	x	x
CN(C)CCCNS(=O)(=O)c1ccc(NC2CCCCCC2)c([N+](=O)[O-])c1	53*	78*	56*	-26	36	23	100*	1.6*	5	39*
Cc1ccc[n+](CC(=O)/C=C2\N(C)c3ccccc3C2(C)C)c1	42*	-6	55*	48*	12	10	x	x	4	28	697 NFkB conf=1
N#Cc1nc(Nc2cccc(Cl)c2)c2ncn(C3CCCC3)c2n1	-5	-2	-257	-259	26	-59	x	x	x	x	697 NFkB conf=-358
S=c1[nH]nc(-c2cc(-c3ccccc3)n[nH]2)n1N=Cc1cccc(Oc2ccccc2)c1	0	x	x	x	x	x	x	x	x	x
CC1(C)CC2CC(C)(CN2S(=O)(=O)c2ccc(C(=O)Nc3cccc(S(=O)(=O)N4CCOCC4)c3)cc2)C1 (stereo not given)	68*	87*	63*	-16	27	69*	115*	-2	1	63*
CCOc1ccc2nc(NC(=S)N(C)C)sc2c1	-46	-8	-201	-395	-19	-79	x	x	x	x	697 NFkB conf=-246
Cc1cnc(NC(=O)Nc2ccc(Cl)cc2)s1	-34	-11	81*	65*	76*	24	x	x	x	x	697 NFkB conf=49*;Gli-Sufu confirm=49*;Gli cytotox=11;Wnt3a cs=-125
COc1ccc(-n2ncc3c(NC(C)C)ncnc32)cc1	-23	-3	-176	-242	32	-124	x	x	x	x
Cc1ccc2c(c1)sc1nc(=O)n(-c3ccccc3)c(=O)n12	-56	-7	-183	-169	-91	-114	x	x	x	x
O=C(CSc1nnc(-c2ccccc2Br)o1)N1CCOCC1	-20	-6	-75	-71	-77	x	x	x	x	x
